One assay concerns the target Albumin (Bos taurus) (UniProt P02769). In words: compounds binding labelled BSA control protein – biochemical, small-molecule microarray, Alexa647 label, 635/667 nm fluorescence, artefact control for SMM control protein annotation, profiling panel (AID 1118).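 Also: score merges 667 nm emission intensity and signal-to-noise per printed compound spot.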 The settings on record: BSA-A647 binding, fluorescence 635 nm, higher = more signal.
The nature of assay [1]: probe aXIP binding to arrayed compounds – biochemical, NeuroSMM set, 635/667 nm fluorescence, primary screen (AID 1119).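 Also: probe is the protein aXip251-270 applied at 1 µg/mL to compound-printed slides; binding of probe to printed compounds measured as 667 nm fluorescence plus signal to noise.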 The settings on record: small-molecule microarray, higher = more signal, called active from +8 up or from −8 down.
Assay [2] can be described thus: probe aNOTCH3 binding on compound microarray – biochemical, small-molecule microarray, 635/667 nm fluorescence, primary screen (AID 1120).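 Also: probe is a biotin-tagged antibody raised against NOTCH3 rather than NOTCH3 protein; score merges spot fluorescence near 667 nm with spot signal to noise.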 The note with it: higher = more signal.
Assay [3] can be described thus: probe aNOTCH2 binding on compound microarray – biochemical, small-molecule microarray, 635/667 nm fluorescence, primary screen (AID 1121).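 Also: score merges feature fluorescence read at 667 nm with its signal to noise.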 The note with it: higher = more signal.
Assay [4] has as its target Carbonic anhydrase 2 (Homo sapiens) (UniProt P00918). The assay can be described thus: compounds binding carbonic anhydrase 2 – biochemical, small-molecule microarray, Alexa647-labelled CAII, profiling panel (AID 1122). The settings on record: CAII-A647 binding fluorescence, higher = more signal.
The nature of assay [5]: COS7 lysate on small-molecule microarray, probe aHis, 635 nm (AID 1123).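 Also: z-score combines 667nm fluorescence intensity with signal-to-noise per printed compound spot.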 The note with it: COS7 cell lysate, fluorescence, higher = more signal.
Assay [6] can be described thus: probe aLAP1 signal on lysate-treated microarray – cell lysate, small-molecule microarray, COS7 lysate, primary screen (AID 1124).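 Also: lysate comes from COS7 cells expressing LAP1 and is applied at 0.3 µg/mL; score merges spot fluorescence near 667 nm with signal-to-noise over triplicate slides.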 The note with it: probe aLAP1, fluorescence, higher = more signal.
A further assay relates to Sam68 (KHDRBS1). The assay can be described thus: compounds binding KHDRBS1 protein – biochemical, small-molecule microarray, 635 nm fluorescence, primary screen (AID 1125).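 Also: score merges 667 nm channel intensity with signal to noise over triplicate slides.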 The settings on record: higher = more signal.
Assay [7] has as its system Chordin-like protein 2 (CHRDL2). In words: compounds binding chordin-like 2 – biochemical, small-molecule microarray, 635 nm fluorescence, primary screen (AID 1126).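 Also: printed compound slides probed with Chrdl2 protein at 4 µg/mL for 1 h at 4 C; score merges 667 nm emission intensity with signal to noise over three replicate slides.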 The note with it: fluorescence 635 nm, higher = more signal.
Assay [8] concerns the target Concanavalin-A (Canavalia ensiformis) (UniProt P02866). In words: compounds binding concanavalin A lectin – biochemical, small-molecule microarray, Alexa647 label, 635 nm, artefact control for SMM control protein annotation, primary screen (AID 1127).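 Also: z combines 667 nm emission intensity with signal-to-noise across three replicate slides.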 The settings on record: ConA-A647 binding fluorescence, higher = more signal.

Activity calls are given as the source filed them.

Chain of Concanavalin-A (Canavalia ensiformis) (P02866 whole entry, looked up): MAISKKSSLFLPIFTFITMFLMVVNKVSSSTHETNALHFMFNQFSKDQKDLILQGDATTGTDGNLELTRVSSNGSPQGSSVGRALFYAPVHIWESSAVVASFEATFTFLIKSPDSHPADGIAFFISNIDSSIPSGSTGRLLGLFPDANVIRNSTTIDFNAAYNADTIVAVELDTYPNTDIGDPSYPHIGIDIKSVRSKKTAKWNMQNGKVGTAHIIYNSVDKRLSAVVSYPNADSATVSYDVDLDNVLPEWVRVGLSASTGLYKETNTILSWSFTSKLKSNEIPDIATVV
Chain of Albumin (Bos taurus) (P02769 whole entry, looked up): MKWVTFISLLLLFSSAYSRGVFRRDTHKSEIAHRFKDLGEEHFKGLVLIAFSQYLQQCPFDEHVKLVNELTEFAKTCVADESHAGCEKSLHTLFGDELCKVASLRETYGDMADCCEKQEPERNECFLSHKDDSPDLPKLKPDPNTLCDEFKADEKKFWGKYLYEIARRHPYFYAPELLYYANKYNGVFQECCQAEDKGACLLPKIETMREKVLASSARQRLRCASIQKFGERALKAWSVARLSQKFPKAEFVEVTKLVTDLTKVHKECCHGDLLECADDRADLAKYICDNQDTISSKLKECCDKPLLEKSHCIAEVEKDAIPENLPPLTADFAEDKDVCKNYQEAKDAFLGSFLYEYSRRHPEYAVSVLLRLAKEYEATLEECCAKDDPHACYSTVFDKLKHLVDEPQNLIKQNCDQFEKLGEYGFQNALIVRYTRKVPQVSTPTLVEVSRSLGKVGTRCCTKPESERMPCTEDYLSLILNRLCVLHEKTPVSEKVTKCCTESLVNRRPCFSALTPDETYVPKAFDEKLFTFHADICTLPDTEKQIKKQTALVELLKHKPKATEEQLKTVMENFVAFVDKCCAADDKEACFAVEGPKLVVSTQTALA

`O=C1OCCC/C=C\[C@H]2OC34C=CCN(Cc5ccccc5)C(=O)[C@H]3N(CCCO)C(=O)[C@@H]4C12` (stereo not given in full): the composite z-score is -0.937 with Albumin (Bos taurus); -0.327 in [2]; -0.104 in assay [3]; 0.948 in assay [4]; -0.861 in [5]; 1.59 in assay [6]. For the same molecule, the composite z-score in the assay with Sam68 (KHDRBS1) was -0.374; in assay [7] it was -1.79; in [8], -1.53. The composite Z-score in assay [1] is 0.581 (inactive).
As to `CCCCC(CC)C(O)C1C=CC2C(=O)N(Cc3ccccc3)C(=O)C2N1n1cnnc1` (stereo not given), the composite z-score in the assay with Albumin (Bos taurus) was 0.0178; in assay [2] it was 0.0116; in assay [3], -0.126; in assay [4], 0.424; in [5], 0.262; in assay [6], -0.192. Also, the composite z-score in the assay on Sam68 (KHDRBS1) was 0.26; in [7], -0.353; in assay [8], 0.273. Further, in assay [1], the composite Z-score was 0.0835 (inactive).
On to `COCCOC(=O)N1C(=O)[C@@]2(c3cc(C#Cc4ccc(OC)cc4)ccc31)[C@H](c1ccc(OCCO)cc1)N1[C@H](c3ccccc3)[C@H](c3ccccc3)OC(=O)[C@H]1[C@@H]2C(=O)N1CCN(c2ncccn2)CC1`, for which the composite z-score with Albumin (Bos taurus) was -0.701; in assay [2] it was -0.0311; in [3], -0.102; in assay [4], 0.357; in [5], 0.977; in [6], 0.182. The composite z-score in the assay on Sam68 (KHDRBS1) was 1.33; in [7], 0.575; in assay [8] it was 1.11. Further, the composite Z-score in assay [1] is -0.799 (inactive).
Turning to `O=C1C2C=CC(C(O)c3cccc4ccccc34)N(Nc3ccccc3F)C2C(=O)N1c1ccccc1` (stereo not given), the composite z-score in the assay with Albumin (Bos taurus) came to 0.799; in assay [2] it was 0.614; in assay [3], 0.0007; in assay [4] it was 0.728; in assay [5], 2.76; in assay [6], 0.491. In addition, the composite z-score in the assay with Sam68 (KHDRBS1) is 1.29; in assay [7] it was -0.539; in assay [8] it was 1.09. For the same molecule, in assay [1], the composite Z-score was 0.791 (inactive).
Turning to `CC1CC/C=C\[C@H]2OC34C=CCN(Cc5ccccc5)C(=O)[C@H]3N(CCCO)C(=O)[C@@H]4C2C(=O)O1` (stereo not given in full), the composite z-score with Albumin (Bos taurus) was -0.0908; in assay [2] it was -0.437; in [3], -0.155; in assay [4] it was 0.861; in assay [5], -0.0465; in [6], 1.25. Moreover, the composite z-score in the assay on Sam68 (KHDRBS1) was -0.649; in [7] it was -0.933; in assay [8] it was -0.841. In assay [1], the composite Z-score is -0.422 (inactive).
Consider `C=C(CC1([C@@H](NP(=O)(c2ccccc2)c2ccccc2)[C@H]2C[C@@H]2CCCC)CC1)c1ccccc1`, for which the composite z-score was 0.844 with Albumin (Bos taurus); 0.335 in assay [2]; 0.17 in [3]; 0.252 in [4]; 2.67 in assay [5]; -0.293 in assay [6]. Also, the composite z-score is 1.14 in the assay on Sam68 (KHDRBS1), -0.874 in [7] and 0.546 in assay [8]. Further, in [1], the composite Z-score was 0.121 (inactive).
Take `O=C(NCCN1CCOCC1)C1N=C(c2ccc(OCCCO)cc2)N(c2ccccc2)O1` (stereo not given): the composite z-score in the assay with Albumin (Bos taurus) came out at 0.439; in [2], 0.0261; in assay [3], 0.119; in assay [4], 0.835; in [5], 2.79; in assay [6] it was 0.908. Moreover, the composite z-score came out at 1.3 in the assay with Sam68 (KHDRBS1), 1.41 in assay [7] and 0.691 in assay [8]. For the same molecule, the composite Z-score in assay [1] is 0.267 (inactive).
For `COc1ccc([Si](C)(C)[C@H]2[C@H](CC(=O)N3Cc4ccccc4C[C@H]3CO)O[C@@]3(C(=O)N(Cc4cccc(N5CCC5=O)c4)c4ccccc43)[C@@H]2C)cc1`, the composite z-score is -0.606 with Albumin (Bos taurus); -0.0003 in assay [2]; -0.14 in assay [3]; 0.584 in [4]; 1.4 in assay [5]; 0.0972 in [6]. Further, the composite z-score amounted to 1.2 in the assay with Sam68 (KHDRBS1), 1.21 in [7] and 0.64 in assay [8]. In assay [1], the composite Z-score is 0.923 (inactive).
For the molecule `CCOC(=O)C[C@H]1[C@H](OC(=O)c2ccc(C(=O)c3ccccc3)cc2)[C@@H](NC(=O)c2ccccc2)c2cc(OCCCO)ccc2N1C(=O)c1ccc2ccccc2n1`, the composite z-score with Albumin (Bos taurus) is 0.783; in assay [2], 0.0561; in [3], -0.0187; in assay [4], 0.418; in [5], 1.53; in assay [6] it was 0.612. For the same molecule, the composite z-score with Sam68 (KHDRBS1) was 1.33; in [7] it was -0.284; in assay [8], 1.05. Also, in [1], the composite Z-score is -0.386 (inactive).
On to `COC(=O)[C@@]1(Cc2ccc(F)cc2)[C@H]2c3cc(C(=O)N4CCCC4)n(CCCNc4ncc(C(F)(F)F)cc4Cl)c3C[C@H]2CN1C(=O)c1ccccc1`, for which the composite z-score with Albumin (Bos taurus) is 0.357; in assay [2], 0.69; in [3], 0.362; in assay [4] it was 0.728; in [5], 2.01; in assay [6] it was -0.252. In addition, the results for the composite z-score (with Sam68 (KHDRBS1); in assay [7]; in assay [8]) were 0.541, 0.197 and 0.625, respectively. The composite Z-score in [1] is -0.585 (inactive).
As to `CC(C)[Si](C#Cc1ccc(Oc2ccccc2)cc1)(O[Si](C#Cc1ccc(Oc2ccccc2)cc1)(C(C)C)C(C)C)C(C)C`, the composite z-score with Albumin (Bos taurus) is 0.216; in [2] it was -0.0188; in assay [3] it was -0.037; in [4], 0.603; in [5] it was 0.407; in assay [6], 0.115. Also, the composite z-score in the assay on Sam68 (KHDRBS1) was 0.562; in assay [7], 0.156; in assay [8], -0.76. In addition, in assay [1], the composite Z-score is 0.387 (inactive).
In the case of `CC(C)c1ccc(NN2C(C(O)c3ccc(B(O)O)cc3)C=CC3C(=O)N(c4ccccc4)C(=O)C32)cc1` (stereo not given), the composite z-score was found to be 0.958 in the assay with Albumin (Bos taurus); 0.216 in assay [2]; 0.0571 in assay [3]; 0.493 in assay [4]; 2.32 in assay [5]; 0.681 in assay [6]. The composite z-score in the assay on Sam68 (KHDRBS1) was 1.26; in [7], -1.06; in assay [8], 1.06. In addition, the composite Z-score in assay [1] was -0.852 (inactive).
Consider `C=CCOC(=O)[C@H]1[C@@H]2C(=O)O[C@@H](c3ccccc3)[C@@H](c3ccccc3)N2[C@@H](c2ccc(OCCOC(=O)[C@@H]3C[C@@H]4C(=O)N[C@@H](CC(C)C)C(=O)N4[C@@H]3c3ccc(O)cc3)cc2)[C@]12C(=O)Nc1ccccc12`, for which the composite z-score was 0.481 with Albumin (Bos taurus); 0.058 in assay [2]; -0.0631 in assay [3]; 0.592 in [4]; 2.62 in assay [5]; 0.545 in [6]. Besides, the figures for the composite z-score (with Sam68 (KHDRBS1); in assay [7]; in assay [8]) were 1.29, 1.25 and 1.15, respectively. Further, in [1], the composite Z-score was 0.183 (inactive).
Regarding `O=C(CS)NCCCCCCNC(=O)[C@@H]1C[C@@H]2C(=O)N[C@@H](Cc3ccccc3)C(=O)N2[C@@H]1c1cccc(OCCO)c1`, the composite z-score with Albumin (Bos taurus) was -0.623; in assay [2], 0.169; in assay [3], -0.0248; in assay [4], 0.567; in assay [5], 2.28; in assay [6], -0.488. Also, the composite z-score with Sam68 (KHDRBS1) is 1.29; in assay [7], 0.892; in [8] it was 1.15. For the same molecule, the composite Z-score in [1] was 0.439 (inactive).

The values above are taken from PubChem BioAssay.
